The supplement of paper PMC6555819

Experiments:
Test in all cases: PBM binding z-score (relative to random genomic background probes); higher = stronger binding; sequences stand for … in GC…GCGATTGACAGCGTAGAATGAAGG
[1] = system: RARb homodimer (NR concentration 270 nM)
Outline: (§1)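 Ligand-free nuclear receptor dimers were applied to custom Agilent 4×180K protein-binding microarrays whose double-stranded probes carried direct-repeat seeds, single-nucleotide variants, half-site ablations and random human genomic background sequences in 34-nt variable regions. Incubation lasted 1 h. Binding z-scores were computed against the random background probes from regression-normalized fluorescence.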

[2] = system: RARg:RXRa (NR concentration 270 nM, RXRa partner concentration 90 nM)
Outline: as §1

[3] = system: RARg homodimer (NR concentration 270 nM)
Outline: as §1

[4] = system: RXRa DBDmut IVT, anti-RXR (DBD mutation: RXRa K156A/R161A, NR concentration 90 nM)
Outline: as §1

[5] = system: RXRa homodimer (NR concentration 180 nM)
Outline: as §1

[6] = system: THRa:RXRa (NR concentration 90 nM, RXRa partner concentration 90 nM)
Outline: as §1

[7] = system: THRa homodimer (NR concentration 90 nM)
Outline: as §1

[8] = system: VDR homodimer (NR concentration 270 nM)
Outline: as §1

| Sequence | PBM binding z-score [1] | PBM binding z-score [2] | PBM binding z-score [3] | PBM binding z-score [4] | PBM binding z-score [5] | PBM binding z-score [6] | PBM binding z-score [7] | PBM binding z-score [8] |
| --- | --- | --- | --- | --- | --- | --- | --- | --- |
| CCTATTAGTTGACCATGAGGGCAACCGAAGCTCG | 2.22 | 1.32 | 1.16 | 0.831 | 0.812 | 2.11 | 1.79 | 1.43 |
| CCGACTGGGGCAAGGTTACTATAACGCACAGCCA | 1.04 | 0.944 | 1.12 | -0.108 | 0.985 | 0.939 | 0.2 | 0.00113 |
| CAGCCTAGGTCAGGGCCAGGATAGGAGGAACGTT | 2.32 | 3.04 | 3.91 | -0.715 | 1.53 | 2.31 | 0.538 | -0.171 |
| TTACCAAGGTGAAGGTCGTTTATCCCTCTGTAGA | 1.99 | 1.2 | 1.11 | 0.869 | 1.49 | 2.5 | 1.18 | 1.61 |
| CCAACTGGGGCAAAGGTTACCATACTCAGTACGA | 2.56 | 3.77 | 2.06 | 0.365 | 4.41 | 1.84 | 0.0572 | 0.0335 |
| ATCTCTAGGAAAAGTTCAGTGAAAGATCGATAGA | 2.13 | 1.53 | 1.87 | 1.03 | 0.695 | 0.532 | -0.316 | 1.66 |
| TCTCGGGGGACACGAAGGTCAGAGCTTTCCAGAG | 4.17 | 4.68 | 5.9 | 1.89 | 3 | 3.32 | 1.58 | 1.76 |
| CCAGACAGGTGCAAGGTAACTCAGTCTGGTACGC | -0.106 | -0.306 | -0.108 | 0.584 | 0.00435 | 0.379 | 0.244 | 0.489 |
| TGAAAGAGGTTATAAGATCAGGGAACGTTGCAAA | 0.261 | 2.01 | 1.15 | 0.022 | 2.37 | 0.935 | -0.921 | -0.105 |
| TCAGACGGGTGAAGGTAACTCAGGTACGCAGTCG | 0.122 | 0.19 | 0.0578 | 0.65 | 0.866 | 1.28 | -0.229 | -0.187 |
| ACTATTAGTTGACTTAGGGCCACCGATACGACGC | 0.765 | 0.549 | 0.739 | 0.785 | 0.774 | 2.48 | 0.956 | 0.47 |
| CGCCAAAGTTCAACTAAGGTAACGTAAAGCACGC | 4.29 | 5.87 | 6.48 | 4.67 | 4.49 | 5.24 | 2.11 | 3.81 |
| CCTACTGGACCACGAAAGGTCATTGATTCAGTGA | 4.5 | 4.44 | 3.94 | 1.31 | 5.46 | 3.36 | 1.6 | 2.68 |
| TAGCCTAGGTCATCCAGGGGCCAGTATAGAAAGC | 3.71 | 6.41 | 5.07 | 0.731 | 2.94 | 3.55 | 0.878 | 0.913 |
| GATACAGGGTCAAGTCCAGAGTACGCGTATTGAT | 3.68 | 5.8 | 5.41 | 3.08 | 6.06 | 3.68 | 1.22 | 3.51 |
| TAGCCTAGGTCATGTGGGCCAGTATAGTGTCGGC | 3.33 | 3.77 | 4.65 | 0.816 | 3.13 | 2.97 | 1.48 | 0.672 |
| ATATGTAGGTTAGCTGGGGCCATTCAGACTAGGC | 1.17 | 0.84 | 0.74 | 0.565 | 0.845 | 4.13 | 0.768 | 0.832 |
| CTTCCAAGGTCATAGGAGGTCAGTGAAGACAGAT | 5.3 | 7 | 7.48 | 3.89 | 7.13 | 5.26 | 3.21 | 4.49 |
| AGAATGAGGTTAAGGTCAGGGAAACAGAATACAT | 4.1 | 4.97 | 4.67 | 1.43 | 4.93 | 4.39 | 4.62 | 2.36 |
| CGAGACAGGTGAGAAGGTAACTCAGCCTCGATTA | 0.319 | 0.434 | 0.338 | -0.6 | 0.212 | 0.0357 | -0.411 | -0.621 |
| CCAGGCAGGTGAGAAGGTAACTCAGCCTCGATTA | 0.294 | 0.181 | -0.0537 | -0.754 | 0.145 | 0.198 | -0.116 | -0.279 |
| CCTCAGAGGACAACAGGAGGTCAGAGCTGCCAGA | 3.94 | 4.09 | 4.83 | 1.36 | 2.06 | 2.79 | 0.791 | 1.29 |
| AGAATGAGGTTACCAAAGATCATGGAAACGCTTG | 0.797 | 2.26 | 1.87 | 1.21 | 2.81 | 3.03 | 0.729 | 0.455 |
| TAGCCTAGGTCATTGGGCCAGTTTAGTACGCATC | 2.94 | 3.74 | 3.68 | 1.46 | 2.81 | 3.03 | 1 | 1.46 |
| TCTTGTAGATCAGCAGGTTAAGCAAGCTGGCCAA | -0.0177 | -0.192 | -0.525 | 0.455 | 0.213 | -0.00536 | -0.897 | -0.751 |
| CGAACTAGGTCATTGACAGGACAGTGACTAGTAA | 2.75 | 4.69 | 4.28 | 2.44 | 2.69 | 2.84 | 0.58 | 1.07 |
| ACTAGCACGCCAAGGGTCACTCAAGATTAGTCCG | 3.93 | 3.88 | 3.91 | 1.02 | 3.73 | 2.86 | 0.515 | 1.49 |
| AGAACGAGAGCAATGAGTTGATAGCACGGGTGGC | -0.971 | -0.154 | -0.0386 | -0.0984 | 0.0785 | -0.86 | -1.05 | 0.253 |
